Bioassay records deposited in PubChem BioAssay by National Center for Advancing Translational Sciences (NCATS).
TDP1 cell noCPT: qHTS for Inhibitors of human tyrosyl-DNA phosphodiesterase 1 (TDP1): qHTS in cells in absence of CPT | DT40 Tdp1-/- hTDP1 cells, no CPT, ATP luminescence, 48 h | Potency, µM (highest dose often 46.2 µM), inactives show top-dose activity change, negative = growth inhibition, hits mostly inhibitors | actives 15% (n = 420,000) | AID 686978, 2013; also: nearly all actives have a fitted effect of over 55% in size
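Growth of hTDP1-complemented DT40 Tdp1-knockout cells is measured by ATP luminescence after at least 48 hr compound exposure at 37 °C, with DMSO substituting for the 20 nM CPT used in the parallel screen.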
DT40 TDP1 CPT: DT40-hTDP1 cell growth loss with CPT | chicken DT40 Tdp1-/-;hTDP1 cells + 20 nM CPT, ATP luminescence, 48 h | actives 12% (n = 420,000) | Potency, µM (top dose mostly 46.2 µM), for the others: top-dose activity change, negative = growth inhibition, most hits filed as inhibitors; also: nearly all actives have a fitted effect of over 55% in size
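Chicken DT40 Tdp1-/- cells stably complemented with human TDP1 were seeded at 400 cells/well in medium containing 20 nM camptothecin, exposed to pin-transferred compounds, and grown at 37 °C for at least 48 hr. Viability was read as ATP luminescence.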
HT1080 IDH1KD tx: HT-1080 IDH1 knockdown cell toxicity (counter line); Potency, µM (series often up to 46.1 µM), without a hit: at the highest dose activity, negative = toxicity, hits mostly cytotoxic; actives 2% (n = 360,000); HT-1080 IDH1 knockdown viability, ATP luminescence, 48 h;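 also: 0% = DMSO wells and -100% = cell-free medium wells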
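IDH1KD HT-1080 cells, 750/well, RPMI + 5% FBS; compound pinned after 2 h settling; 48 h, 37 °C; CellTiter-Glo luminescence; % activity normalised to DMSO and no-cell wells; curves fitted, classed by r2 and efficacy.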
KB-3-1 tox: KB-3-1 parental cell cytotoxicity; AID 1347075; Potency, µM (top dose mostly 46.1 µM), most hits filed as cytotoxic; actives 1.4% (n = 400,000); KB-3-1 viability, CellTiter-Glo ATP luminescence, 72 h; also: nearly all actives have a fitted effect of over 60% in size
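Luminescent ATP read-out (CellTiter-Glo) measures survival of drug-naive KB-3-1 cells after 72 h compound exposure at 37 °C. Titration series was screened from lowest to highest concentration, with DMSO vehicle plates as background controls.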
HT1080-NT tox: kills 2HG-producing HT-1080-NT fibrosarcoma cells. HT-1080-NT fibrosarcoma viability, CellTiter-Glo ATP luminescence, 48 h. Potency, µM (doses to about 46.1 µM), without a hit: top-dose activity, negative = less viability, most hits filed as cytotoxic. actives 1.6% (n = 360,000);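 also: NT is the 2HG producing partner of a matched IDH1 knockdown line; 0% = DMSO-treated cells and -100% = media-only wells without cells; nearly all actives have a fitted effect of over 55% in size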
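Fibrosarcoma NT cells, 750 per well in 5% FBS RPMI, were exposed to compound for 48 hours. Viability: CellTiter-Glo luminescence.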
KB-V1 cytotox: KB-V1 MDR subline cytotoxicity; KB-V1 MDR cells viability, CellTiter-Glo, 72 h; Potency, µM (doses to about 46.1 µM), actives largely listed as cytotoxic; actives 3.4% (n = 400,000); also: nearly all actives have a fitted effect of over 60% in size
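Luminescent ATP read-out (CellTiter-Glo, 10 min) measures survival of drug-selected KB-V1 MDR cells after 72 h, 37 degrees C compound exposure. Medium: phenol-red-free DMEM, 10% FBS. Values from fitted concentration-response curves.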
Starred values were filed as active, the others as inactive; i = inactive; ? = inconclusive; . = not tested or not shown; [ ] = dose if it differs, or a comment. Sampled rows, rich in hits. Any-hit rate of the full collection: about 19%. Calls follow the shape of the dose curve; as a rule, active = well fitted curve in the direction sought with a large enough effect; inconclusive = small, poorly fitted or top-dose-only effect, or another doubt; inactive = no such curve, though single readings can be large; an effect the other way counts as inactive or inconclusive. Unless noted, % is scaled to controls: 0 for no effect and ±100 for the full control effect; potency is read from the fitted curve at half-maximal effect.

SMILES	TDP1 cell noCPT	DT40 TDP1 CPT	HT1080 IDH1KD tx	KB-3-1 tox	HT1080-NT tox	KB-V1 cytotox
Cc1c(C)c(C)c(S(=O)(=O)n2[nH]c(=O)c(CCO)c2C)c(C)c1C	?	3%	-1%	i	-6%	i
CC1(C(=O)NS(=O)(=O)c2ccccc2C(F)(F)F)CCN1C(=O)CCC1CCCC1 (configuration not stated)	1%	0%	8%	i	-1%	i
CN(C)/C=C1\C(=O)ON=C1c1ccccc1	-9%	16%	15%	i	-12%	i
Cc1ccc(-c2cc(C(=O)N(C)CC(=O)Nc3ccccc3Br)c3ccccc3n2)o1	?	16µM*	0%	i	-3%	i
COc1cc(NC(=O)N2CCc3c(sc4c3CCCC4)C2c2ccccc2)cc(OC)c1OC (configuration not stated)	21µM*	10µM*	.	i	.	?
CC/C(O)=C1\C(=O)CC(c2ccccc2)CC1=NCCc1c(C)[nH]c2ccc(C)cc12 (configuration not stated)	23µM*	?	-3%	i	-2%	i
COc1cccc(CNc2nc3ccccc3n2CCN2CCCCC2)c1	?	13µM*	?	?	?	?
CC(=O)CCC(=O)N1CCCC(CNC(=O)c2ccc(-c3ccccc3)cc2)C1 (configuration not stated)	?	?	6%	i	-4%	?
Cc1ccc(C(=O)Nc2cccc(-c3nc(CNC(=O)C4(C)CC4)c(C)o3)c2)s1	-6%	-9%	.	.	.	.
COc1ccc(-c2nc3cc(C)ccc3cc2CN(C(=O)c2ccc(C)s2)C2CC2)cc1OC	21µM*	-12%[9.04 µM]	.	.	.	.
CCCCCCOc1ccc(CC(=O)O)cc1	0%	0%	16%	.	13%	.
O=C1CSC2(C(=O)N(Cc3ccccc3F)c3ccccc32)N1c1cccc(C(F)(F)F)c1 (configuration not stated)	.	.	.	18µM*	.	8.2µM*
CCC1=Nc2cc(C(=O)NCC3CCCO3)ccc2Sc2ccc(Cl)cc21 (configuration not stated)	4.1µM*	3.7µM*	16µM*	9.2µM*	?	i
COc1ccc2c(c1)CC(C(=O)NCCN1CCN(c3ccccc3F)CC1)CO2 (configuration not stated)	?	?	.	i	.	i
O=C(Nc1ncccn1)c1cccc(F)c1	32%	-1%	-4%	i	0%	i
CC(C)CCNC(=O)CCn1c(=O)c2cccn2c2cccnc21	-16%	8%	.	.	.	.
Cc1ccc(C(=O)NC2CC2)cc1S(=O)(=O)N1CCOCC1	0%	-2%	9%	i	2%	i
COc1ccc(NC(=O)C2C(c3ccccc3)C2(Cl)Cl)cc1 (configuration not stated)	?	?	-12%	i	-4%	i
Cc1ccc(Cl)cc1N1CCN(C(=O)CCc2nnc3n(C)c(=O)c4ccccc4n23)CC1	-32%	-29%	.	.	.	.
CCc1ccc(C(=O)c2cn(CC(=O)Nc3cc(OC)cc(OC)c3)c3ccc(CC)cc3c2=O)cc1	?	-17%	.	i	.	i
O=C(N/N=C/c1ccc(N2CCCCC2)o1)c1ccccc1	12µM*	9.2µM*	?	?	-26%	i
CC(C)N(C)c1ncnc2c1ncn2[C@H]1CN(Cc2ccncc2)C[C@@H](CO)O1	23µM*	23µM*	1%	i	3%	i
CC(C)(C)OC(=O)N1Cc2ccccc2C[C@H]1C(=O)NCC(=O)NCC1CCCO1 (some centres not stated)	27%	-17%	-2%	i	16%	i
CCc1nnc(NC(=O)CCC(=O)N2CCN(c3cc(Cl)ccc3C)CC2)s1	-2%	?	-7%	i	-27%	?
Cc1ccc(OCC(=O)Nc2ccccc2-c2ccccc2NC(=O)COc2ccc(C)cc2)cc1	21µM*	?	0%	i	-9%	?
SMILES	TDP1 cell noCPT	DT40 TDP1 CPT	HT1080 IDH1KD tx	KB-3-1 tox	HT1080-NT tox	KB-V1 cytotox
Cc1nc2ccc(C(=O)Nc3ccc4nc[nH]c4c3)cc2[nH]1	-1%	21%	11%	i	17%	i
Cc1ccc2c(c1)-c1c(ssc1=S)C(C)(C)N2C(=O)CSC1=NCCS1	?	?	-2%	i	-3%	7.3µM*
CC(C)N(C1=N/C(=C\c2ccco2)C(=O)N1c1ccccc1)C(C)C	?	13µM*	0%	i	-1%	i
CSc1nc2ccc(NS(=O)(=O)c3cccc(Cl)c3Cl)cc2s1	?	-3%	0%	i	7%	i
COc1ccc(CN2CC(=O)N3[C@H]4c5ccccc5OC[C@@H]4[C@H](c4ccccc4)[C@]3(C)C2=O)cc1	16µM*	?	-13%	?	-3%	i
Cc1oc2c(C)c3oc(=O)c(CC(=O)N4CCCCC4)c(C)c3cc2c1C	21µM*	21µM*	.	.	.	.
CCc1ccc(NC(=O)C(C)OC(=O)CCC(=O)c2cccs2)cc1 (configuration not stated)	-30%	-2%	23%	i	19%	i
CCCOP(=O)(c1ccc(N(C)C)cc1)C(O)c1ccccc1OC (configuration not stated)	?	-7%	-1%	i	16%	i
CCN(C(=O)CN1CCC(C(=O)OC)CC1)c1c(N)n(Cc2ccccc2)c(=O)[nH]c1=O	4%	-11%	20%	i	7%	i
O=C(Cn1cnc2ccccc2c1=O)NCCC(=O)Nc1ccccc1C(F)(F)F	-8%	16%	20%	i	3%	i
O=C(OCc1ccccc1C(F)(F)F)c1cc([N+](=O)[O-])ccc1N1CCOCC1	-10%	?	-25%	i	-6%	?
CN(C)c1ccc(-c2noc(C3CCN(S(=O)(=O)c4cccc(Cl)c4)CC3)n2)cc1	?	?	-2%	16µM*	6%	6.5µM*
CN(C)c1ncc(S(=O)(=O)c2ccc(Cl)cc2)c(-c2ccc(Cl)cc2Cl)n1	?	-27%	-14%	?	-5%	18µM*
CC(OC(=O)C1=COCCO1)C(=O)Nc1ccc(Oc2ccccc2)cc1 (configuration not stated)	?	13µM*	-23%	i	-6%	i
